Experiment in all cases: PBM binding z-score (relative to random genomic background probes); higher = stronger binding; sequences stand for … in GC…GCGATTGACAGCGTAGAATGAAGG
Assay [1] relates to RARb homodimer (NR concentration 270 nM). Summed up: (§1)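 For binding z-scores, the reference was random background probes on custom Agilent 4×180K protein-binding microarrays. These arrays were incubated 1 h with ligand-free nuclear receptor dimers in PBS pH 7.4, 2% milk, 0.02% Triton X-100, 1 mM DTT, 0.2 mg/mL BSA and 0.4 mg/ml salmon testes DNA. Fluorescence was scanned after antibody detection of each partner (one per run) and regression-normalized.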

Assay [2] deals with RARg:RXRa (NR concentration 270 nM, RXRa partner concentration 90 nM). A digest of the protocol:
as §1

In assay [3] the test system is RARg homodimer (NR concentration 270 nM). Summed up:
as §1

Assay [4] has as its system RXRa DBDmut IVT, anti-RXR (DBD mutation: RXRa K156A/R161A, NR concentration 90 nM). Summed up: as §1
Assay [5] relates to RXRa homodimer (NR concentration 180 nM). Summed up: as §1
Assay [6] concerns THRa:RXRa (NR concentration 90 nM, RXRa partner concentration 90 nM). Summed up: as §1
For assay [7], the system named is THRa homodimer (NR concentration 90 nM). Summed up:
as §1

The subject of assay [8] is VDR homodimer (NR concentration 270 nM). A digest of the protocol: as §1

Regarding CCACCAAGGTGAACAAGGTCGTTGATTACTATTC, the PBM binding z-score in assay [1] worked out at 2.39; in assay [2] it was 2.05; in assay [3] it was 1.62; in assay [4], 1.32; in assay [5], 2.07; in assay [6] it was 3.42. Moreover, the PBM binding z-score was found to be 2.4 in assay [7] and 3.07 in assay [8].
With GCTTGTAGATCAAGGATAAGAAAGACTAAGCTAA, the PBM binding z-score is -1.36 in assay [1]; -0.352 in assay [2]; -0.0867 in assay [3]; -0.727 in assay [4]; -0.555 in assay [5]; 0.0456 in assay [6]. Also, the results for the PBM binding z-score in assay [7] and in assay [8] were -0.696 and -0.57, respectively.
Consider CAGACTGGGGCATAAGGTTACCATAAGCCAGCCC, for which the PBM binding z-score is 1.78 in assay [1]; 1.9 in assay [2]; 1.41 in assay [3]; 0.105 in assay [4]; 1.6 in assay [5]; 2 in assay [6]. Besides, the PBM binding z-score was 1.04 in assay [7] and -0.0112 in assay [8].
For the sequence CTTTACGGGTCACTGACAGGTTATAGCATTTGGA, the PBM binding z-score came out at 3.58 in assay [1]; 6.21 in assay [2]; 5.08 in assay [3]; 2.54 in assay [4]; 5.93 in assay [5]; 3.18 in assay [6]. Besides, the PBM binding z-score in assay [7] was 0.855; in assay [8] it was 1.15.
Take CGTCAAAATTCAACTAAGGTAACGTAAAGCACGC: the PBM binding z-score in assay [1] came out at 0.445; in assay [2] it was 0.33; in assay [3], 0.586; in assay [4], 0.407; in assay [5], 0.529; in assay [6], 2.94. The PBM binding z-score came out at 1.75 in assay [7] and 0.233 in assay [8].
Consider TCTAGCAGGCCAGAGGGTTACTCAAGAGGTACGG, for which the PBM binding z-score in assay [1] was -0.00314; in assay [2], 0.101; in assay [3], 0.0155; in assay [4], -0.179; in assay [5], 0.47; in assay [6], -0.0959. Further, the PBM binding z-score in assay [7] was -1.11; in assay [8], -0.658.
In the case of AGTCAAAGTTGACTAGGTAACGTAAGATTCAGCT, the PBM binding z-score is 0.0886 in assay [1]; 0.519 in assay [2]; 0.771 in assay [3]; 0.028 in assay [4]; 0.242 in assay [5]; 0.477 in assay [6]. Further, the results for the PBM binding z-score in assay [7] and in assay [8] were -0.555 and -0.638, respectively.
For TCTCTGAGGACACGAAAGGTCAGAGCTCGACATC, the PBM binding z-score was found to be 4.78 in assay [1]; 4.77 in assay [2]; 5.31 in assay [3]; 1.55 in assay [4]; 3.99 in assay [5]; 4.45 in assay [6]. Besides, the PBM binding z-score turned out to be 4.15 in assay [7] and 1.21 in assay [8].
As for CCTCGGAGGACAGAACGTCAGAGCTGTCCGCTTT, the PBM binding z-score is -0.587 in assay [1]; -0.462 in assay [2]; -0.0228 in assay [3]; -0.411 in assay [4]; -1.12 in assay [5]; -0.532 in assay [6]. In addition, the figures for the PBM binding z-score in assay [7] and in assay [8] were -0.473 and -0.816, respectively.
For CCTGCTAGGTCAATGGTCGGCTAAAGCAGCTCGC, the PBM binding z-score in assay [1] stood at 2.9; in assay [2], 3.87; in assay [3] it was 4.16; in assay [4], 1.74; in assay [5] it was 1.88; in assay [6] it was 2.42. Moreover, the figures for the PBM binding z-score in assay [7] and in assay [8] were 0.749 and 0.149, respectively.
On to GCTAGTTGGCCAGTAAAAGGTCACACACCGGTCG, for which the PBM binding z-score in assay [1] amounted to 5.19; in assay [2] it was 5.15; in assay [3] it was 4.08; in assay [4] it was 0.252; in assay [5], 5.46; in assay [6], 3.55. Besides, the figures for the PBM binding z-score in assay [7] and in assay [8] were 1.33 and 1.49, respectively.
As for CCTACTGGGCCACGAATGGTCATTGATTCAGTGA, the PBM binding z-score in assay [1] was 0.417; in assay [2], -0.0594; in assay [3], 0.262; in assay [4] it was -0.448; in assay [5] it was -0.409; in assay [6], -0.231. For the same sequence, the PBM binding z-score in assay [7] was -0.537; in assay [8] it was -0.38.
Consider TCACCAAGGTGAAAGGTCGTTGATGCACGCCTTG, for which the PBM binding z-score in assay [1] stood at 2.63; in assay [2], 4.15; in assay [3], 2; in assay [4], 1.09; in assay [5], 5.41; in assay [6], 3.33. The PBM binding z-score in assay [7] was found to be 0.739; in assay [8] it was 0.922.
In the case of ATATGTAGGTTAGCTGGGCTCATTCAGACTAGGC, the PBM binding z-score in assay [1] is 0.13; in assay [2], 0.263; in assay [3], 0.55; in assay [4] it was -0.108; in assay [5], 0.38; in assay [6] it was 0.702. The PBM binding z-score in assay [7] is -0.522; in assay [8], -0.144.
